Screens (PubChem BioAssay)
Pf growth 96h: inhibits malaria parasite growth, 96 h. actives 6.9% (n = 320,000). Potency, µM (top dose mostly 28.7 µM), hits mostly inhibitors. P. falciparum luciferase reporter growth, 96 h. AID 504834
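Compounds incubated with erythrocytes infected by luciferase-expressing P. falciparum (2% hematocrit, 0.05% parasitemia final) for 96 hours, 37 C in 5% CO2. Growth inhibition scored as decreased luciferase luminescence.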
Shiga toxin inh: blocks Shiga toxin action in Vero cells; Vero cells, Shiga toxin protein synthesis inhibition reporter; inhibition, % at 38.7 µM; actives 9.2% (n = 290,000); AID 2315; in the data active = inhibition mostly above about 28%, no sharp cut-off; inactive = mostly below about 43%
CHX counter: counter-screen for Shiga toxin inhibitors: cycloheximide protein synthesis inhibition; AID 2314; cell reporter, cycloheximide protein synthesis inhibition counterscreen; actives 12% (n = 300,000); max response, %; in the data active = max response mostly above about 13%, no sharp cut-off; inactive = mostly below about 14%; also: read at 38.3 µM for the half of the compounds with a filed dose
HCV inhibitor: HCV inhibition. Huh7.5.1 HCVcc-Cre infection, luciferase reporter, 44 h. Potency, µM (top dose mostly 41.8 µM), usual class: inhibitors. actives 3.4% (n = 340,000)
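Cells (1,000/well) were plated 4 h before compound, then infected with HCVcc-Cre virus (~0.5 moi). After 44 h further culture, infection was read as luciferase luminescence following a 15 min substrate incubation at room temperature.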
Pf growth 48h: P. falciparum growth inhibition at 48 hours (one generation); Potency, µM (top dose mostly 28.7 µM), actives largely listed as inhibitors; AID 504832; actives 5.9% (n = 310,000); P. falciparum luciferase growth in erythrocytes, 48 h
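In quantitative HTS format, infected erythrocytes bearing luciferase-reporter parasites were treated for a single generation at 37 C. Luminescence after adding detection reagent served as the growth measure.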
HCMV antiviral: blocks human cytomegalovirus replication; HFF cells, HCMV-luciferase reporter, 72 h; stronger effect = lower value; activity change, negative = inhibition, % at 57.5 µM; actives 4.5% (n = 410,000); AID 1259415; in the data active = activity change below about -60%; inconclusive = no clear call, values can overlap the other calls; inactive = above about -39%
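Cell-based, HFFs, 1000 cells/well, 16 h 37C; cpds in DMSO + HCMV-luc, MOI 1 PFU/cell; 72 h 37C; OneGlo luminescence after 5 min RT; norm. to buffer vs Salinomycin 10uM.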
Hits are given with their value; . = inactive; ? = inconclusive; / = not tested or not shown; [ ] = dose if it differs, or a comment. Hits are enriched below; roughly 21% of the tested compounds scored in any of these assays. Unless noted, calls follow the shape of the dose curve; as a rule, active = well fitted inhibition curve with a large enough effect; inconclusive = small, poorly fitted or top-dose-only effect, or another doubt; inactive = no such curve, though single readings can be large or run the other way.

SMILES	Pf growth 96h	Shiga toxin inh	CHX counter	HCV inhibitor	Pf growth 48h	HCMV antiviral
CCCN1CCN(C2CCCCC2NS(=O)(=O)c2ccc(Cl)cc2)CC1 (stereo not given)	.	.	.	.	.	/
CC(CNC(=O)C1CCN(C(=O)c2cc3sccc3n2C)CC1)c1ccccc1 (stereo not given)	/	/	/	/	/	.
CCCOc1ccc(C(F)(F)F)cc1NC(=O)CCc1c(C)noc1C	?	/	/	7.08µM	?	.
NC(=O)COC(=O)c1cc(S(=O)(=O)N2CCOCC2)ccc1N1CCCCC1	?	.	.	.	.	.
CCOc1ccccc1NC(=O)C(OC(=O)c1ccc(O)cc1)c1ccccc1 (stereo not given)	?	.	.	?	12µM	.
NS(=O)(=O)c1cccc(NC(=O)CSc2ccccn2)c1	/	.	28.5	.	.	.
COC(=O)c1sc(NC(=S)NC(=O)c2cc(OC)c(OC)c(OC)c2)nc1C	.	.	.	.	.	.
O=C(Nc1ccc(NC(=O)C2CC2)nc1)c1cccc(F)c1	.	59	47	.	.	.
O=[N+]([O-])c1cc(/C=N/N/C(=N/c2ccccn2)c2ccccn2)ccc1O	?	123	34	?	.	-83
O=C(Nc1ncccc1O)c1cccc(S(=O)(=O)N2CCN(c3ccc(F)cc3)CC2)c1	?	/	/	.	.	.
CCOc1ccc(CCNC(=O)c2cc3ccccn3n2)cc1OCC	.	.	.	13µM	/	.
COCCSc1nnc(NC(=O)CSc2ccccc2)s1	.	.	.	.	.	.
CCOC(=O)c1ccccc1NC(=O)Nc1cc2c(cc1N1CCCC1)n(C)c(=O)n2C	/	/	/	/	/	.
COc1ccc(/C=C/C(=O)NC(=S)NNC(=O)c2cccnc2)cc1OC	.	.	.	?	.	.
CC(=O)N1CCN(c2ccc(NCc3cccc(C)c3)cc2)CC1	.	/	/	/	.	-77
COc1ccc(OC)c(C2=NO[C@@](CC(=O)O)(C(=O)Nc3ccc4c(c3)OCCO4)C2)c1	.	77	65	.	.	-100
O=C(Nc1ccc(NC(=O)c2ccco2)nc1)c1cccc(F)c1	.	82	40	?	.	.
CC(C)N(Cc1ccccc1)C(=O)COC(=O)C1CCN(c2ccc(C(F)(F)F)cn2)CC1	.	/	/	.	.	.
C#CCOCCOCCOCCNc1nc(N2CCN(C(=O)Cn3cc(CCCN=C(N)N)nn3)CC2)nc(N2CCN(C(=O)[C@H](CCCCN)n3cc(CCCC)nn3)CC2)n1	12µM	/	/	.	12µM	.
CC(/C=N/NC(=O)c1cc(C(C)(C)C)[nH]n1)=C\c1ccccc1	?	.	.	14µM	?	.
CCOC(=O)Nc1ccc2c(c1)OCO2	?	.	45.5	?	.	.
CCC(=O)Nc1nc2ccccc2n1Cc1ccccc1Cl	2.9µM	.	.	?	3.3µM	?
COc1ccc(/C=C2\SC(=S)N(CCC(=O)Nc3ccc(C(=O)O)cc3)C2=O)cc1OC	.	.	.	.	.	/
Cc1ccc(CNC(=O)Cc2ccc(-n3c(=O)[nH]c4ccsc4c3=O)cc2)cc1	?	.	.	.	.	-62
COc1ccccc1NS(=O)(=O)c1ccc(NC(=O)N2CCCCC2)cc1	.	.	.	/	.	.
SMILES	Pf growth 96h	Shiga toxin inh	CHX counter	HCV inhibitor	Pf growth 48h	HCMV antiviral
CCOC(=O)c1cc(-c2ccc(OC)cc2)n[nH]1	.	101	69	.	.	.
COc1ccc(-c2nc(CN3CCC(C(=O)N4CCOCC4)CC3)c(C)o2)cc1C	?	.	.	.	?	.
Cc1cc(C)cc(NC(=O)C(c2ccccc2)N2CCN(CC(=O)NC3CC3)CC2)c1 (stereo not given)	9.28µM	/	/	?	5.22µM	.
CCOc1cc(/C=C2\SC(=O)N(c3ccc(O)cc3)C2=O)ccc1O	.	50	9.3	.	.	?
CCCCN1C(=O)CN(CCc2ccccc2)C(=O)C1c1ccc(OC)cc1 (stereo not given)	5.2µM	.	.	.	?	.
O=C(CCSc1ccccc1)NNC(=O)c1ccccc1F	.	/	/	.	.	.
Cc1ccc(C(=O)O/N=C(\N)c2cccc([N+](=O)[O-])c2)cc1	.	69	39	.	.	.
COc1ccc(-n2nc(C(=O)NCC(=O)NC(C)C)c3ccccc3c2=O)cc1Cl	.	.	.	.	.	.
COc1cc(OC)c(C(=O)Nc2ccc(S(=O)(=O)N3CCCCC3)cc2)cc1OC	14.7µM	/	/	.	?	.
Cc1ccc2nc(N3C(=O)C(O)=C(C(=O)c4cc5ccccc5o4)C3c3cccs3)sc2c1 (stereo not given)	.	98	62	?	.	/
COc1cn(CC(=O)Nc2c(C)cc(C)cc2C)c(CN2CCCCC2)cc1=O	/	/	/	/	/	.
O=C1N=NC(=O)N1c1ccccc1	.	.	.	.	.	.
Cc1ccc(-n2c(C)nc3oc4ccccc4c(=O)c3c2=O)cc1	.	121	47	.	.	.
Cc1nn(CC(=O)Nc2ccc3c(c2)OCCO3)c(C)c1[N+](=O)[O-]	/	/	/	.	/	.
Cc1c(CCNC(=O)Cc2ccc(F)cc2)sc2nc(-c3ccc(F)cc3)nn12	/	/	/	/	/	.
CN(C)S(=O)(=O)c1ccc(NC(=O)CN2C(=O)NC3(CCCC3)C2=O)cc1	.	.	.	.	.	.
Cc1cc(NC(=NC2CC2)c2ccccc2)n(-c2ccccc2)n1	?	.	.	.	?	.
CC(=O)Nc1cccc(NC(=O)C(=O)NCC(c2ccco2)N2CCc3ccccc32)c1 (stereo not given)	?	/	/	?	?	.
COc1cc(C(=O)NC2CCN(C)CC2)ccc1Nc1ncc2c(n1)N(Cc1ccccc1)CCC(=O)N2C	/	/	/	.[8.37 µM]	/	-76
Cc1ccc(C)c(NC(=O)CSc2nc3nccnc3c(=O)n2CCc2c[nH]c3ccccc23)c1	/	/	/	/	/	.
COc1ccc(C(=O)Nc2nnc(Cc3ccc(OC)c(OC)c3)s2)c(OC)c1	.	.	13.5	11.2µM	2.33µM	.
Cc1cc(C)n(-c2ccc(C(=O)NC(C)C)cc2)n1	.	.	.	.	.	.
Cc1nnnn1/C(=C\c1ccccc1)C(=O)OCC(=O)N(C)C1CCS(=O)(=O)C1 (stereo not given)	.	.	.	.	?	/
Cc1cc(/C=C2\NC(=S)N(C)C2=O)ccc1N1CCCC1	.	95	33	?	.	.
CCSc1cc(N2CCCC2)nc(-c2ccc(Cl)cc2)n1	.	/	/	.	.	.
SMILES	Pf growth 96h	Shiga toxin inh	CHX counter	HCV inhibitor	Pf growth 48h	HCMV antiviral
COc1ccc(C(=O)NC(=S)N2CCCCC2)cc1	.	40	19	.	/	.
CC(=O)c1c(N2CCCC2)[nH]c(-c2ccccc2)nc1=S	?	.	.	22µM	/	.
CCOc1ccccc1NC(=O)CCc1c(C)nc2c3cccnc3nn2c1C	/	/	/	/	/	.
Cn1c(=O)[nH]c(=O)c2c1nc(CN1CCN(c3ccc(F)cc3)CC1)n2CCc1ccccc1	10µM	.	.	.	?	/
Cc1ccccc1OCCn1c(=N)n(C(C)C)c2ccccc21	/	/	/	/	/	-68.9
O=C1c2ccccc2C(=O)c2ccccc21	15µM	/	/	/	?	/
O=C1CS/C(=N\NC(=O)c2ccccc2)N1	?	.	.	.	?	.
COc1ccc(S[C@]2(C(=O)N3CCCC3)CC(=O)N(c3ccc(C#N)cc3)[C@@H]2c2ccc(OC)cc2)cc1	/	/	/	/	/	.
O=C(CSc1nc2ccccc2c(=O)n1NC(=O)c1ccccc1)c1ccc(Cl)cc1	.	97.7	34.4	.	.	.
COc1ccc(CCC(=O)NCc2ccc3c(c2)CCN3C(=O)c2ccccc2)cc1	/	/	/	/	/	.
